Assay results: PubChem BioAssay AID1851 (National Center for Advancing Translational Sciences (NCATS), 2009)
The campaign covered roughly 16,000 compounds. About 5,700 (36%) were called active. Inconclusive results (about 24%) are left out. Calls come from the whole dose curve; as a rule, active = well fitted curve in the direction sought with a large enough effect; inconclusive = small, poorly fitted or top-dose-only effect, or effect the other way; inactive = no such curve, though single readings can be large or run the other way. Some of the results follow.

target: Cytochrome P450 1A2 (Homo sapiens) (UniProt P05177); test: Cytochrome panel assay with activity outcomes; conditions: recombinant CYP, pro-luciferin dealkylation, luminescence, p450-cyp1a2; series mostly up to 57.1 µM
% is set by controls: 0 for no effect and ±100 for the full control effect.

Sequence of Cytochrome P450 1A2 (Homo sapiens) (P05177 whole entry, looked up): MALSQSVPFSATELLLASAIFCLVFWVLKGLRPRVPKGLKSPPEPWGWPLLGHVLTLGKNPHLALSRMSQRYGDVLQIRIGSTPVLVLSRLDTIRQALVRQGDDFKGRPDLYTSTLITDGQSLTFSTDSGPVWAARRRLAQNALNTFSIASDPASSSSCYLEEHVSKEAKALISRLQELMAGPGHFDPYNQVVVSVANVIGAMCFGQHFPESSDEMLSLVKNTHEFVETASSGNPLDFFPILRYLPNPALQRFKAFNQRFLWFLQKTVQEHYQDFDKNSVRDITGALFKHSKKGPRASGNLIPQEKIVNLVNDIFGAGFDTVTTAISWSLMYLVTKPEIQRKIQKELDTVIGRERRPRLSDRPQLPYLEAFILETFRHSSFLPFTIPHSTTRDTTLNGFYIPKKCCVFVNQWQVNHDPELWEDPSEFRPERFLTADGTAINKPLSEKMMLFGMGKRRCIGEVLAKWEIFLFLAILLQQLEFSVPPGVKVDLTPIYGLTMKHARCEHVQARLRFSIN

AC50, active:
Cc1cccc(NC(=O)c2cc(=O)c3ccccc3o2)n1 2 µM
O=C(NCCc1ccccc1)c1noc2c1CCc1ccccc1-2 1.26 µM
COc1ccc(CNc2ncnc3ccc(-c4cccc(C#N)c4)cc23)c(OC)c1 3.16 µM
CSc1nc(Oc2ccc(F)cc2)c2ccccc2n1 0.794 µM
CC(=O)c1cc(C#N)c(Oc2ccc(F)cc2)nc1C 2.24 µM
CC(C)=CCC/C(C)=C/CC/C(C)=C/CSc1ccccc1C(=O)O 12.6 µM
Nc1ccc(-c2sc(N)nc2-c2ccccc2)cc1 8.91 µM
CN(Cc1ccco1)c1ncncc1-c1ccccc1Cl 25.1 µM

AC50, inactive:
O=C(CCCc1ccccc1)N1CCN(c2ccc([N+](=O)[O-])cc2)CC1
C=CCCCCCCCCC(=O)Nc1c[nH]c(=O)[nH]c1=O
Cn1c(=O)[nH]c(=O)c2c1nc(CN1CCOCC1)n2Cc1ccccc1
O=C(c1csnn1)N1CCC2(CC1)CN(c1ccccn1)C2
Cc1ccc(S(=O)(=O)N2CCN(C(=O)c3ccccc3)C2C(C)C)cc1 (stereo not given)
CCCOc1ccc(CSC(CC(=O)O)C(=O)O)cc1 (stereo not given)
CCC/C=C(\CCC)C(NP(=O)(c1ccccc1)c1ccccc1)c1ccc(C(F)(F)F)cc1 (stereo not given)
CC(=O)NCCNc1cc(-c2ccccc2CN(C)C)ncn1
COc1cc(C2C(C#N)=C(N)N(c3sc4c(c3C#N)CCCC4)C3=C2C(=O)CC(C)(C)C3)cc(OC)c1OC (stereo not given)
N[C@H](Cn1ccc(=O)n(Cc2ccccc2C(=O)O)c1=O)C(=O)O
CCOc1ccc(NC(=O)N2CCC(c3ccc(C)cc3)C2)cc1 (stereo not given)

activity, negative = inhibition, inactive:
Cn1c(=O)n2n(c1=O)[C@H]1[C@H](O)[C@H]3O[C@H]3C(=O)[C@H]1CC2 -12.9% [at 11.4 µM]
O=C1[C@H]2[C@H]3[C@H](O)[C@H](O)C/C(=N/OC[C@@H](O)COCc4ccco4)[C@@H]3CC[C@@H]2C(=O)N1C[C@@H]1CCCO1 6.9% [at 11.4 µM]
CC(=O)OC[C@@H]1O[C@@H](O/N=C2/C[C@@H](O)[C@@H](O)[C@@H]3[C@@H]4C(=O)N(C(C)(C)C)C(=O)[C@H]4CC[C@@H]23)[C@H](OC(C)=O)[C@H](OC(C)=O)[C@@H]1OC(C)=O -1.47% [at 11.4 µM]
NS(=O)(=O)c1ccc(N=Nc2nc3[nH]c(=O)[nH]c(=O)c3[nH]2)cc1 -13.4% [at 11.4 µM]
CC(=O)N[C@H](Cc1ccc(O)cc1)C(=O)O -11.8% [at 11.4 µM]
O=C(O)CSSCC(=O)O -2.44% [at 11.4 µM]
